# FUS suppressor = FUS proteinopathy suppression in yeast; S. cerevisiae FUS-expressing, growth rescue, OD600, 24 h; Potency, µM (highest dose often 76.6 µM), most hits filed as activators; 390,000 tested, 0.24% active; AID 1347120;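 also: plate controls were DMSO vehicle for no effect and reference control for full effect; nearly all actives have a fitted effect of over 55% in size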
#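 Cultures pregrown in 2.5% raffinose medium are shifted to minimal medium containing 2% galactose to express toxic FUS. Compounds are tested at several concentrations. After 24hr at 30C, growth is quantified at 600 nm absorbance.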
# Mito fusion yeast = blocks mitochondrial division or promotes mitochondrial fusion; S. cerevisiae fusion-defective mutant growth rescue, CellTiterGlo 48 h; Potency, µM (doses to about 46.1 µM), without a hit: at the top dose growth rescue (activation), actives largely listed as activators; 320,000 tested, 0.23% active; AID 485298; also: % of control where 0% means no effect; nearly all actives have a fitted effect of over 45% in size
#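 S. cerevisiae fusion-defective temperature-sensitive mutants (e.g. fzo1-1, mgm1-5) grown 48 h at 37C in YPEG (ethanol/glycerol non-fermentable) medium with 23 nl compound per well; growth rescue read as CellTiterGlo luminescence.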
# aSyn yeast inh = inhibitors of alpha-synuclein toxicity in yeast | Yeast expressing alpha-synuclein, growth rescue, BacTiter-Glo, 24 h | Potency, µM (doses to about 46.1 µM), for inactives: at the highest dose growth rescue (activation), hits mostly activators | 370,000 tested, 0.14% active | AID 652106; also: % of control where 0% means no effect; nearly all actives have a fitted effect of over 65% in size
#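 Readout is rescue of growth in alpha-synuclein-expressing yeast, so inhibitors of toxicity appear as activators. Growth after 24 hr at 30 deg C in galactose medium is quantified by luminescence.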
# TDP-43 yeast inh = inhibitors of TDP-43 toxicity in yeast | TDP-43 expressing yeast growth rescue, BacTiter-Glo, 24 h | Potency, µM (doses to about 46.1 µM), for the others: at the highest dose growth rescue (activation), actives largely listed as activators | 410,000 tested, 1.8% active; also: % of control where 0% means no effect; nearly all actives have a fitted effect of over 50% in size
#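 Growth rescue of TDP-43-toxic yeast measured as ATP luminescence (BacTiter-Glo). Cells grown to mid-log in raffinose, induced in galactose at OD600=0.02, exposed to compound 24 hr at 30 deg C.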
# Abeta rescue = restores growth of yeast expressing A-beta42 peptide; yeast expressing A-beta42, growth rescue, OD600, 48 h; response scale: 0% DMSO, 100% iron-clioquinol control; Potency, µM (highest dose often 46.1 µM), actives largely listed as activators; 410,000 tested, 0.063% active; also: nearly all actives have a fitted effect of over 55% in size
#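 Yeast A-beta toxicity model in growth medium with pinned compounds, 48 h at 30 C; growth read as absorbance at 600 nm. Normalized to FeCl3/clioquinol equimolar mix (positive) and DMSO (negative).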
# An asterisk follows results filed as active; i = inactive; ? = inconclusive; / = no result shown; [ ] = dose if it differs, or a comment. Hits are enriched below; roughly 2.2% of the tested compounds scored in any of these assays. Calls follow the shape of the dose curve; as a rule, active = well fitted curve in the direction sought with a large enough effect; inconclusive = small, poorly fitted or top-dose-only effect, or another doubt; inactive = no such curve, though single readings can be large; an effect the other way counts as inactive or inconclusive. Potency is read from the fitted curve at half-maximal effect.
SMILES,FUS suppressor,Mito fusion yeast,aSyn yeast inh,TDP-43 yeast inh,Abeta rescue
CCOC(=O)CCSc1nc2c(c(C(F)(F)F)c1C#N)CCC2,i,18%,8%,13µM*,i
Cc1ccc(NC(=O)Cn2c(=O)n(Cc3nc(C)no3)c(=O)c3cc4c(cc32)OCO4)c(C)c1,i,/,/,27%,i
Cc1ccc2[nH]c(-c3cccc(F)c3)cc(=O)c2c1,i,-2%,7%,19%,i
CCOC(=O)[C@]12CCCC=C1N(CCCOC)C(=O)[C@@H]2CC(=O)NCCCN1CCCC1=O,i,/,/,/,/
CC(C)C[C@H]1COc2cccc(F)c2S(=O)(=O)N1Cc1cn(Cc2ccco2)nn1,i,/,/,/,/
CCCCC(C)Sc1nc2c([nH]1)c(=S)n(C)c(=O)n2C (stereo not drawn),/,/,0%,?,i
Cc1cccc2c1nc(-c1ccccc1)n1cnnc21,i,0%,2%,14µM*,i
CC(C)CC(=O)NC(=S)NNC(=O)c1ccc([N+](=O)[O-])cc1,i,-2%,?,18µM*,?
C#CCOCCOCCOCCNc1nc(N2CCN(C(=O)CCCCCCCCCCNC(=O)[C@H](CCCCN)n3cc(C)nn3)CC2)nc(N2CCN(C(=O)CCCCCCCCCCNC(=O)[C@H](CCCN=C(N)N)n3cc(C[C@@H](C)CC)nn3)CC2)n1,?,7%,-58%,?,i
Cc1cccc(/C=N/NC(=O)c2cc3c(s2)-c2ccccc2CC3)c1,i,11µM*,24%,?,i
Cc1ccc(C)c(N2CCN(C(=O)c3ccc4c(Cl)c5c(nc4c3)CCCC5)CC2)c1,?,/,/,35µM*,i
CCOc1ccc(/C=C(\C#N)C(=O)c2c(C)[nH]c3ccccc23)cc1OC,i,-1%,-19%,20µM*,i
CCOc1ccccc1OCCCC(=O)N1CCN(S(=O)(=O)c2ccc(Cl)cc2)CC1,i,2%,1%,14%,i
COc1ccccc1C(=O)N1CCN(c2nc3cc(C)cc(C)c3cc2C#N)CC1,i,/,26%,11µM*,i
O=C(c1cccs1)N1CCN(c2ccc([N+](=O)[O-])cc2F)CC1,i,1%,2%,21%,i
O=[N+]([O-])c1ccc(/C=N/Nc2nc(-c3ccccc3)c3cc(Br)ccc3n2)o1,i,1%,-7%,11µM*,i
COc1ccc(NC(=O)c2nc(SC)ncc2Cl)cc1,i,-2%,1%,20µM*,i
O=C(/C=C/c1ccc2c(c1)OCO2)c1ccco1,/,6%,10%,16µM*,i
COc1ccc(CCn2c(N)c(C(=O)NCc3ccco3)c3nc4ccccc4nc32)cc1,/,14%,21%,18%,i
Oc1c(Br)cc(Br)cc1CNc1cnc2ccccc2c1,i,-6%,15%,20µM*,i
N/C(=N\OC(=O)c1cccc2ccccc12)c1ccncc1,i,-6%,?,20µM*,i
O=c1c2sc(-c3ccccc3)cc2nc2n1CCCCC2,i,3%,9%,11µM*,i
Cc1ccc(O)c(C(=O)/C=C/c2ccc3c(c2)OCCO3)c1,i,5%,-2%,18µM*,i
Cc1cc(NCc2ccccn2)n2ncc(-c3ccc(Cl)cc3)c2n1,i,5%,5%,13%[1.82 µM],i
CC(=O)N1CCN(CCS(=O)(=O)c2cc(Cl)ccc2Cl)CC1,i,/,-6%,?,i
SMILES,FUS suppressor,Mito fusion yeast,aSyn yeast inh,TDP-43 yeast inh,Abeta rescue
O=[N+]([O-])c1ccc(Sc2ccccc2)nc1,i,4%,-2%,8%,i
O=C(Nc1ccccc1)C1=C[C@H](c2coc3ccccc3c2=O)C[C@H](OCc2ccc(CO)cc2)O1,?,7%,1%,20µM*,i
CCS(=O)(=O)n1nc(-c2ccco2)nc1SC,i,-4%,-17%,10%,i
O=C(NCc1cccc(Cl)c1)c1cnc(N2CCCCC2)c2ccccc12,?,/,/,14%,i
CCOc1ccccc1NC(=O)CN1C(=O)COc2ccc(C)cc21,i,-4%,-1%,11µM*,i
COc1ccc(-c2cc3ccccc3[nH]2)cc1,i,6%,-10%,1%,i
Cc1cc(C)cc(N(CC(=O)NC2CCC(C)CC2)S(=O)(=O)c2ccc(Cl)s2)c1 (stereo not drawn),i,/,/,/,/
CCN(CC)C(=O)CCCOc1ccc(Cl)cc1Cl,i,2%,16%,13µM*,i
Cc1ccc(C(=O)CSc2nnc(-c3ccccn3)n2-c2ccccc2)cc1,i,/,/,/,/
C(=C\c1ccccc1)/CNn1cnnc1,/,2%,2%,8%,i
COc1ccccc1OCCn1cc(/C=N/NC(=O)c2ccncc2)c2ccccc21,i,7%,10%,13µM*,i
CCS(=O)(=O)c1ncc(Cl)c(C(=O)Nc2ccccc2)n1,i,/,/,11µM*,i
Cc1cccc(C(=O)N2CCC(=O)N([C@H](COCc3ccc(Cl)cc3)Cc3ccccc3)CC2)c1,?,/,22%,16µM*,i
Cc1ccc(Cl)cc1N1CCN(C(=O)CNC(=O)c2ccc(Br)o2)CC1,/,16µM*,27%,17%,i
CCCn1nc(C(=O)NCC2COc3ccccc3O2)c2ccccc2c1=O (stereo not drawn),i,26%,2%[1.84 µM],22µM*,i
Cc1ccc(-c2nc3sc(CCNC(=O)c4ccco4)c(C)n3n2)cc1,i,/,/,20µM*,i
COc1cc2c(cc1OC)-c1cc(=Nc3c(C)cc(C)cc3C)n(C)c(=O)n1CC2,/,18µM*,-7%,/,/
COC(=O)[C@@]12CCCN1[C@H](c1ccc(-c3cccc(Cl)c3)c(OC)c1)[C@H]1C(=O)N(C)C(=O)[C@H]12,?,18%,-1%,1%,i
COc1ccc(-c2ccc(CN3C(C(C)C)C(=O)N(Cc4cn(CCC5OCCO5)nn4)CCS3(=O)=O)cc2)cc1OC (stereo not drawn),?,/,-1%,0%,i
O=C(CSc1ccc2c(c1)OCCO2)Nc1ccc(Cl)cn1,i,-1%,8%,11µM*,i
COc1ccc(C2=NN(C(C)=O)CC2c2cccc([N+](=O)[O-])c2)cc1 (stereo not drawn),i,-9%,11%,11µM*,/
CCCCCCSc1nsc(NC(C)=O)n1,i,18%,2%,?,i
COc1ccc(OC)c(C(=O)Cn2nnc3ccccc3c2=O)c1,i,-1%,4%,-11%,i
O=C1NC[C@@H](c2ccccc2)OC(=O)[C@@H](Cc2ccc(F)cc2)CC/C=C/C[C@H]1CC(=O)N(CCO)Cc1ccccc1,25µM*,/,13%,-6%,i
COc1ccccc1OCCCn1cc(C#N)c2ccccc21,i,21%,1%,35µM*,i
COc1ccc(-c2csc(NC(=O)Cc3ccccc3F)n2)cc1OC,i,26%,-36%,?,i
O=c1c2ccccc2nc(/C=C/c2ccc(Br)cc2)n1CCO,i,/,-10%,5%,i
